What all share (test): PBM binding z-score (relative to random genomic background probes); higher = stronger binding; sequences stand for … in GC…GCGATTGACAGCGTAGAATGAAGG
In experiment [1] the test system is PPARg:RXRa DBDmut IVT, anti-RXR (DBD mutation: RXRa K156A/R161A, NR concentration 270 nM, RXRa partner concentration 90 nM). In a few lines: (§1)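 Ligand-free nuclear receptor dimers were bound for 1 h to custom Agilent 4×180K protein-binding microarrays. Detection used antibodies against each partner (one per run). Binding z-scores rest on regression-normalized fluorescence, with random background probes as the reference.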

For experiment [2], the system named is PPARg:RXRa IVT, anti-PPARg (NR concentration 270 nM, RXRa partner concentration 90 nM). In a few lines: as §1
The test system of experiment [3] is PPARg DBDmut:RXRa IVT, anti-PPARg (DBD mutation: PPARg1 K132A/R137A, NR concentration 270 nM, RXRa partner concentration 90 nM). In short, it runs like this: as §1
For experiment [4], the system named is PPARg DBDmut IVT, anti-PPARg (DBD mutation: PPARg1 K132A/R137A, NR concentration 270 nM). In a few lines:
as §1

Experiment [5] relates to PPARg homodimer (NR concentration 180 nM). In a few lines:
as §1

Experiment [6] relates to PXR homodimer (NR concentration 270 nM). In short, it runs like this: as §1
Experiment [7] deals with RARa:RXR (NR concentration 270 nM, RXRa partner concentration 90 nM). In short, it runs like this: as §1
The test system of experiment [8] is RARa homodimer (NR concentration 270 nM). In a few lines:
as §1

In experiment [9] the test system is RARb:RXRa (NR concentration 270 nM, RXRa partner concentration 90 nM). In short, it runs like this: as §1
Experiment [10] concerns RARb homodimer (NR concentration 270 nM). In a few lines: as §1
The test system of experiment [11] is RARg:RXRa (NR concentration 270 nM, RXRa partner concentration 90 nM). In short, it runs like this: as §1
Experiment [12] deals with RARg homodimer (NR concentration 270 nM). In a few lines:
as §1

Experiment [13] deals with RXRa DBDmut IVT, anti-RXR (DBD mutation: RXRa K156A/R161A, NR concentration 90 nM). In short, it runs like this: as §1
The test system of experiment [14] is RXRa homodimer (NR concentration 180 nM). In a few lines:
as §1

In experiment [15] the test system is THRa:RXRa (NR concentration 90 nM, RXRa partner concentration 90 nM). In a few lines:
as §1

Experiment [16] concerns THRa homodimer (NR concentration 90 nM). In a few lines: as §1
For experiment [17], the system named is VDR homodimer (NR concentration 270 nM). In a few lines:
as §1

Experiment [18] deals with VDR:RXRa (NR concentration 270 nM, RXRa partner concentration 90 nM). In short, it runs like this: as §1
In experiment [19] the test system is PXR:RXRa (NR concentration 270 nM, RXRa partner concentration 90 nM). In a few lines: as §1

ATATGTAGGTCAGCTGGGGTCATTCAGACTAGGC: the PBM binding z-score was determined as 8.08 in experiment [1]; 8.21 in experiment [2]; 5.33 in [3]; 2.2 in experiment [4]; 4.29 in [5]; 5.2 in experiment [6]. The PBM binding z-score in experiment [7] is 6.74; in experiment [8] it was 1.6; in [9] it was 4.57; in experiment [10], 5.26; in experiment [11], 6.13; in experiment [12], 6.32. Besides, the PBM binding z-score came to 2.43 in [13]; 6.85 in [14]; 5.44 in [15]; 3.41 in [16]; 5.57 in experiment [17].
Consider ATACCAAGGTGATCGTGAGTTCGTTGATACTAAC, for which the PBM binding z-score in experiment [1] was 0.668; in experiment [2], 0.994; in [3], -0.0501; in experiment [4], 0.822; in [5], 0.422; in [6], 3.19. Further, the PBM binding z-score in experiment [7] turned out to be 0.619; in experiment [8] it was 0.465; in experiment [9], 0.462; in experiment [10], 0.465; in experiment [11] it was 0.682; in [12] it was 0.338. Also, the PBM binding z-score turned out to be 1.2 in experiment [13]; 0.456 in [14]; 1.58 in [15]; 0.74 in [16]; 4.08 in experiment [18]; 4.63 in experiment [17].
With CGTCCAAGGTCAAGGGCAGTGAAAGAGACTCGAA, the PBM binding z-score in [1] was 2.83; in experiment [2] it was 4; in experiment [3], 0.426; in [4] it was -0.438; in experiment [5] it was 1.82; in [6], 0.609. For the same sequence, the PBM binding z-score in [7] came to 3.82; in experiment [8] it was 1.15; in experiment [9], 5.64; in experiment [10], 4.22; in experiment [11], 5.8; in experiment [12] it was 6.3. Also, the PBM binding z-score in experiment [13] was found to be 3.02; in experiment [14] it was 5; in experiment [15], 3.87; in experiment [16] it was 2.22; in experiment [17], 1.92.
In the case of GATACAAGGTCAGCTAGAGGCCAGAGTATGGAAA, the PBM binding z-score in [1] stood at 2.56; in experiment [2], 3.25; in experiment [3] it was 0.75; in experiment [4] it was 0.155; in [5] it was 3.37; in [6] it was 0.19. Besides, the PBM binding z-score was 4.64 in experiment [7]; 1.06 in experiment [8]; 5.05 in experiment [9]; 3.93 in [10]; 6.83 in experiment [11]; 6.32 in experiment [12]. Also, the PBM binding z-score in [13] was 2.06; in [14], 4.28; in experiment [15], 3.44; in [16] it was 1.18; in experiment [18], 3.19; in experiment [17] it was 1.09.
For the sequence CCAGACAGGTGAAAGGTCACTCAGTCTGGTACGC, the PBM binding z-score was determined as 2.78 in experiment [1]; 5.19 in [2]; 0.814 in experiment [3]; 0.242 in [4]; 3.92 in experiment [5]; 5.74 in experiment [19]. For the same sequence, the PBM binding z-score in experiment [6] stood at 1.88; in [8], 1.75; in [9], 4.91; in experiment [10], 4.99; in [11], 6.66; in [12], 5.89. For the same sequence, the PBM binding z-score in [13] came out at 1.18; in experiment [15], 3.75; in experiment [16], 1.02; in experiment [17], 2.37.
CCTACTGGGCCAAAAAGGCCATTGATGCCGATAA: the PBM binding z-score in experiment [1] was 2.77; in [2], 2.4; in experiment [3], 0.199; in [4], -0.751; in experiment [5], 0.287; in experiment [6], -0.211. For the same sequence, the PBM binding z-score in experiment [7] was -0.0899; in [8] it was -0.317; in experiment [9], 0.816; in [10] it was 0.855; in experiment [11], 0.216; in experiment [12], 0.242. Besides, the PBM binding z-score is -0.537 in [13]; -0.173 in [14]; 0.0885 in [15]; -0.514 in experiment [16]; -0.0566 in experiment [17].
In the case of CGTCTAAGTTCAAGGTAACGTAACAGAAAGCAGC, the PBM binding z-score in [1] amounted to 0.796; in experiment [2], 1.09; in experiment [3] it was 0.251; in experiment [4], 0.258; in experiment [5] it was 1.64; in experiment [6], 2.9. The PBM binding z-score in experiment [7] turned out to be 2.09; in experiment [8] it was 0.625; in experiment [9], 3.79; in experiment [10] it was 2.51; in experiment [11], 3.53; in [12] it was 4.06. Besides, the PBM binding z-score in experiment [13] came out at 4.62; in experiment [14] it was 2.82; in experiment [15] it was 3.09; in [16], 2.02; in experiment [18] it was 3.43; in [17] it was 3.41.
On to GATACAGGGTCAGCTAGAGGTCAGAGTATGGAAA, for which the PBM binding z-score in experiment [1] was 1.65; in experiment [2], 3.52; in experiment [3], 0.365; in experiment [4] it was -0.0888; in experiment [5], 6.51; in experiment [19], 5.99. The PBM binding z-score in experiment [6] came out at 1.34; in experiment [8], 1.59; in [9] it was 5.32; in [10], 5.26; in experiment [12], 7.07; in experiment [13], 1.95. Moreover, the PBM binding z-score in experiment [14] is 7.42; in [15], 4.49; in [16], 1.85; in experiment [17], 3.45.
